ChEMBL document CHEMBL4513146, “CO-ADD screening of Karazin Kharkiv National University (Ukraine) compounds”
Entries with a potency or affinity are not part of this list.

Tests used:
[1] = tested on: Klebsiella pneumoniae; conditions: Concentration 32 ug.mL-1;; ASSAY_TEST Inhibition of Bacterial Growth; detection method Absorption (OD600); MEDIA CAMHB; plate type 384well; NBS; CORNING #3640; time 18 hr
[2] = tested on: Candida albicans; conditions: Concentration 32 ug.mL-1; ASSAY_TEST Inhibition of Fungal Growth; detection method Absorption (OD530)
[3] = tested on: Cryptococcus neoformans; conditions: Concentration 32 ug.mL-1; ASSAY_TEST Inhibition of Fungal Growth; detection method Resazurin; Absorption (OD600-OD570); plate type 384well; NBS; CORNING #3640

Row | Compound | Inhibition [1] | Inhibition [2] | Inhibition [3]
1 | CCCCOc1ccc(-c2cc3c4nnc(SCC(=O)Nc5ccc(C)c(C)c5)n4ccn3n2)cc1 | 4.46% | -1.19% | -6.11%
2 | CC(C)c1nnc2c(=O)n(CC(=O)Nc3cccc(Br)c3)c3ccccc3n12 | 13.24% | 6.25% | -13.28%
3 | Cc1ccccc1Oc1nc2ccccc2n2c(=O)n(CC(=O)Nc3ccccc3C(F)(F)F)nc12 | 7.22% | 11.93% | -23.01%
4 | COc1cccc(-n2ccn3c(SCC(=O)Nc4cccc(F)c4)nnc3c2=O)c1 | 0.65% | 10.45% | -5.71%
5 | Cc1nnc2c(SCC(=O)N3CCN(c4ccc(F)cc4)CC3)nc3ccccc3n12 | 12.85% | 2.24% | -2.43%
6 | Cc1cc2nn(CC(=O)Nc3ccc(F)cc3Cl)c(=O)n2c(Nc2ccc(F)cc2)n1 | 8.79% | 8.11% | -3.99%
7 | COc1ccc(-c2cc3c4nn(CC(=O)NCc5ccc(Cl)cc5)c(=O)n4ccn3n2)cc1 | 20.18% | 0.12% | -24.2%
8 | O=c1c2nn(Cc3ccccc3F)c(=O)n2ccn1-c1ccccc1 | 4.89% | 1.22% | -10.1%
9 | Cc1cccc(C)c1NC(=O)Cn1nc2n(C)c(=O)c3c(c(-c4ccccc4)cn3C)n2c1=O | 10.1% | 0.83% | -9.16%
10 | Cc1nnc2ccc(S(=O)(=O)N(Cc3ccccc3)c3ccc(Cl)cc3)cn12 | 0.23% | -0.42% | -6.05%
11 | COC(=O)c1ccc(NC(=O)Cn2nc3ccc(C(=O)NCc4ccccc4)cn3c2=O)cc1 | 7.68% | 0.61% | -23.41%
12 | O=C(Cn1nc2c(SC3CCCCC3)nccn2c1=O)Nc1ccc(F)c(Cl)c1 | 0.9% | 5.93% | -24.22%
13 | CSc1ccc(-c2noc(Cn3nc4ccc(-c5ccccc5)nn4c3=O)n2)cc1 | -3.08% | 17.1% | -6.64%
14 | Cc1ccc(NC(=O)Cn2nc3cc(C)nc(Nc4ccc(F)cc4)n3c2=O)cc1 | 11.23% | 3.22% | -24.95%
15 | CCCc1nnc2c(=O)n(CC(=O)Nc3ccc(C(C)=O)cc3)c3ccccc3n12 | 3.81% | -1.78% | -9.17%
16 | CCc1ccc(NC(=O)Cn2nc3c4cc(-c5ccc(Cl)cc5)nn4ccn3c2=O)cc1 | 19.83% | 3.83% | -20.86%
17 | Cc1ccc(NC(=O)CSc2nc3ccccc3n3c(C)nnc23)c(Br)c1 | 14.29% | 22.27% | -9.59%
18 | COc1ccc(NC(=O)Cn2nc3ccc(SC4CCCCC4)nn3c2=O)cc1OC | 8.74% | 4.98% | -24.6%
19 | COc1ccc(NC(=O)Cn2nc3c4cc(-c5ccc(C)cc5)nn4ccn3c2=O)cc1Cl | -5.12% | 9.96% | -15.26%
20 | Cc1cccc(C)c1NC(=O)CSc1nnc2ccc(C(=O)Nc3cccc(F)c3)cn12 | 10.23% | 10.31% | -3.65%
21 | O=C(CSc1nnc2c(=O)n(-c3ccccc3)ccn12)Nc1ccccc1F | 7.24% | -0.73% | -14.95%
22 | O=C(Cn1nc2nc(Nc3ccc(F)cc3)ccn2c1=O)Nc1ccc(F)cc1 | 8.54% | 3.4% | -2.56%
23 | CCC(C)NC(=O)Cn1nc2n(Cc3ccco3)c(=O)c3sccc3n2c1=O (centres undefined) | 10.15% | -0.07% | -9.56%
24 | COC(=O)c1sccc1NC(=O)Cn1nc2c(Oc3ccccc3)nc3ccccc3n2c1=O | 10.72% | 1.3% | -16.14%
25 | Cc1nnc2ccc(S(=O)(=O)N(Cc3ccc(F)cc3)c3ccc(Cl)cc3)cn12 | 9.19% | 1.14% | -10.26%
26 | CCCn1c(=O)c2sccc2n2c(=O)n(CC(=O)c3cc(C)ccc3C)nc12 | 9.58% | 6.28% | -24.9%
27 | Cc1ccc(Cl)cc1NC(=O)Cn1nc2c(SC3CCCCC3)nccn2c1=O | 10.4% | -0.14% | -28.24%
28 | Cc1ccc(S(=O)(=O)Nc2ccc3nnc(-c4ccccc4)n3n2)cc1C | 0.88% | 0.52% | -4.99%
